Screens: PubChem BioAssay, several laboratories
aSyn 5UTR inh – 5' untranslated region of α-synuclein, MLPCN primary screen; alpha-synuclein 5'UTR reporter, inhibitor activity; inhibition, % (tested at 7.5 µM); 300,000 tested, 0.82% active; in the data active means inhibition above about 60%;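 further: H4 neuroglioblastoma cells stably carrying SNCA 5'UTR luciferase fusion; 0% = DMSO wells and 100% = positive control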
Ba/F3 V617F tox – reduce viability of Ba/F3 cells dependent on JAK2V617F; Ba/F3 EpoR-JAK2V617F viability, ATP luminescence; 220,000 tested, 1.1% active; inhibition, % at 5.6 µM;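 active means inhibition above the campaign mean plus 3 SD over all tested compounds, cut at about 24% in these data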;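 further: cytokine-independent growth of Ba/F3 cells driven by EpoR plus mutant JAK2; 0% = DMSO-treated cells and 100% = JAK inhibitor I control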
KLF5 inh – suppresses KLF5 promoter-driven expression | DLD-1 KLF5 promoter-luciferase reporter, luminescence | inhibition, % at 5 µM | 290,000 tested, 0.23% active;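 active means inhibition above a per-plate limit of that plate's mean compound inhibition plus 3 SD, cut at about 60% in these data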;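 further: 0% = DMSO wells and 100% = LY294002 at 200 µM; higher means less KLF5 promoter-driven luciferase light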
BaF3 tox – counter-screen for JAK2V617F inhibitors: parental Ba/F3 viability inhibitors. AID 1486. 220,000 tested, 1.1% active. CellTiter-Glo ATP luminescence. inhibition, % at 5.6 µM;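 active means inhibition above a per-campaign cutoff, the mean inhibition of all tested compounds plus 3 SD, cut at about 27% in these data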;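 further: 0% = DMSO wells and 100% = JAK Inhibitor I control wells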
IEC-6 cytotox – IEC-6 cytotoxicity, counter-screen for KLF5 inhibitors; luminescence viability; inhibition, % at 5 µM; 290,000 tested, 0.78% active; in the data active means inhibition above about 22%;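 further: 0% = plate median of test compound wells and 100% = cytotoxic reference compound wells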
APP 5UTR inh – APP translation inhibition | SH-SY5Y APP 5'UTR-luciferase reporter, luminescence | inhibition, % at 2 µM | 190,000 tested, 0.82% active | AID 1285;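 active means inhibition above a set limit, derived from the sample mean plus 3 SD, cut at about 45% in these data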
Active calls of the source: *; · = no result shown. Hits are enriched below; roughly 2.2% of the tested compounds scored in any of these assays.

SMILES	aSyn 5UTR inh	Ba/F3 V617F tox	KLF5 inh	BaF3 tox	IEC-6 cytotox	APP 5UTR inh
CC(=O)NCCC(=O)Nc1nc2ccc(Oc3ccccc3)cc2s1	-48.1	·	-149.6	·	-9.8	·
CNC(=O)c1sc2nc(-c3ccc(OC)cc3)cn2c1C	-138.5	-3.1	-196.1	-0.7	-7.4	-145.5
CCCCCCC(=O)Nc1ccc(C(=O)N2CCCC2)cc1	23.0	-3.3	-0.4	4.4	-0.9	11.6
COc1ccc(C(C(=O)OC(C)CN(C)C)c2ccccc2)cc1 (stereo not drawn)	1.6	-0.3	-23.5	5.2	-1.0	-6.4
CC[n+]1c(/C=C/N(C)c2ccccc2)oc2ccc(F)cc21	-5.8	79.2*	21.8	71.6*	5.9	-4.8
COc1ccc(-n2c(SCC(=O)NCC3CCCO3)nc3c([nH]c4ccccc43)c2=O)cc1OC (stereo not drawn)	30.6	·	-24.2	·	2.8	·
Clc1ccc2noc(-c3ccccc3)c2c1	13.8	-4.1	2.9	-0.6	-2.0	46.9*
Cc1c(NC(=O)c2ccc(S(=O)(=O)N3CCOCC3)cc2)c(=O)n(-c2ccccc2)n1C	2.2	-3.4	-15.6	2.0	-2.3	·
COc1ccc(C(=O)/C=C2\NCCc3cc(OC)c(OC)cc32)cc1OC	64.1*	·	-31.0	·	3.6	·
Cc1ccc(NC2=NCC(=O)N2Cc2cccs2)cc1C	-5.2	-0.2	-32.5	4.6	-7.5	-5.2
O=C(Nc1ccncc1)C1COc2ccccc2O1 (stereo not drawn)	-23.1	3.4	0.9	4.1	6.2	6.3
CCN1CCN(C(=S)c2ccc(-c3ccccc3)cc2)CC1	65.8*	2.0	-15.3	2.2	-1.8	-7.4
O=C(CCCN1C(=O)S/C(=C\c2ccccc2)C1=O)NNC(=O)c1ccccc1O	83.4*	-3.7	12.0	4.0	-0.4	63.1*
Nc1nc(SCc2cccc([N+](=O)[O-])c2)n[nH]1	10.2	·	5.2	·	-5.5	·
COc1ccc(C[C@H]2COC(=O)[C@@H]2Cc2ccc(OC3OC(CO)C(O)C(O)C3O)c(OC)c2)cc1OC (stereo partly drawn)	-0.9	22.8	-10.6	41.4*	2.3	5.0
CC(=O)NC(CC(=O)Nc1cc(Cl)ccc1-n1cncn1)c1ccccc1 (stereo not drawn)	-1.6	·	·	·	·	·
Cc1ccc(C(=O)Nc2nnc(SCC(=O)N3CCCc4ccccc43)s2)cc1	74.5*	1.9	-36.4	7.0	-4.0	-58.8
COc1ccc(C(=O)/C=C/N(C)C)cc1OC	·	4.5	15.2	5.3	-2.3	8.0
Nc1ccc(OC(=O)Nc2ccc(O)cc2)cc1	91.4*	0.0	7.8	2.6	5.5	·
CCOC(=O)C1=C(C)C2C3C(=O)N(c4cc(C)ccc4C)C(=O)C3C1(C)C1C(=O)N(c3cc(C)ccc3C)C(=O)C21 (stereo not drawn)	-28.4	0.9	-48.3	10.1	1.9	75.3*
Nc1nc(Cl)cc(Sc2ccc3ccccc3c2)n1	-38.0	4.0	-32.2	1.1	-1.9	-16.6
O=C(CN(Cc1ccccc1Cl)C(=O)CNS(=O)(=O)c1ccccc1)NCC1CCCO1 (stereo not drawn)	-11.6	·	-31.8	·	-4.0	·
CCOC(=O)N1CCN(c2ncnc3c2[nH]c2ccc(OC)cc23)CC1	-0.1	4.1	-40.8	9.1	5.9	-5.5
CCC(=NCCc1c(C)[nH]c2ccc(C)cc12)C1=C(O)CC(c2ccccc2)CC1=O (stereo not drawn)	104.0*	-1.8	-30.6	5.6	-2.0	94.9*
O=C(Oc1c(CN2CCOCC2)cc(Cl)c2cccnc12)c1ccccc1	44.8	-2.8	-15.4	-0.3	25.7*	52.6*
SMILES	aSyn 5UTR inh	Ba/F3 V617F tox	KLF5 inh	BaF3 tox	IEC-6 cytotox	APP 5UTR inh
O=C(CSc1nnc(-c2ccc(Br)cc2)o1)Nc1cccc(C(=O)O)c1	97.9*	·	56.1	·	-2.7	·
CN(C)c1ccc(CNc2nc3ccccc3s2)cc1	80.2*	·	63.5*	·	-7.4	·
COc1ccc(OCc2n(CC(=O)OC3CC(C)CCC3C(C)C)c3ccccc3[n+]2C)cc1 (stereo not drawn)	30.4	98.5*	-5.7	100.3*	12.0	·
COc1ccc(C(=O)Nc2ccc3c(c2)C(=O)c2ccccc2C3=O)cc1OC	-8.9	-2.0	-46.8	6.0	-4.1	-25.3
Cc1nc2ccccc2n1-c1nc(-c2ccco2)cc(C(F)(F)F)n1	90.4*	2.2	-2.4	7.5	-2.4	37.5
O=C(Nc1ccccc1C(F)(F)F)c1cc2ccccc2o1	-209.4	·	-86.9	·	0.8	·
CC1(C(=O)N/N=C/c2ccccc2)CC1(Cl)Cl (stereo not drawn)	-19.6	·	-14.7	·	2.8	·
CCOC(=O)C1CCCN(Cc2cc(=O)oc3cc(C)c(C)cc23)C1 (stereo not drawn)	-11.8	2.2	-14.8	82.2*	-0.6	9.3
CCOc1ccccc1C1CC(=O)NC2=C1C(=O)CCC2 (stereo not drawn)	-46.1	-0.6	23.0	5.5	7.8	-3.5
Cc1[nH]c(=S)[nH]c(=O)c1CCOc1ccccc1	6.8	0.1	-31.9	2.6	-9.0	-12.6
Oc1ccccc1CN1CCC(C(O)(c2ccccc2)c2ccccc2)CC1	4.7	-3.0	-9.0	8.3	5.6	-4.7
